# In PubChem BioAssay (EPA / NIEHS):
# Records with an inconclusive call do not appear. Active and inactive are the calls of the source. Rule for the calls: active = hit-call score of the fitted dose curve at least 0.9, where 1 is the maximum; inconclusive = response in the unintended direction; inactive = score below 0.9.
# Molecular target: GAL4 Transcription Factor (Internal Marker), GAL4 (gene 855828) (UniProt P04386)
# Test: ATG_GAL4_XSP2: Attagene TRANS-FACTORIAL Multi-Species (XSP2) HepG2 Assay for GAL4 Transcription Factor (Internal Marker) (AID 2283814)
# Procedure: ATG_XSP2_multi-species_TRANS is a cell-based, multiplexed assay created by modifying the existing Attagene TRANS-FACTORIAL system to include a panel of nuclear receptors from some or all the following species: human (Homo sapiens), mouse (Mus musculus), frog (Xenopus laevis), zebrafish (Danio rerio), chicken (Gallus gallus), and turtle (Chrysemys picta). The ECOTOX-FACTORIAL format uses HepG2, a human liver cell line, with measurements taken at 24 hours after chemical dosing in a 24-well plate. Xsp2 included 3 nM 6-alpha-fluorotestosterone and 1.5 nM norgestrel to stimulate the androgen receptor.ATG_GAL4_XSP2 is one of 29 assay components measured or calculated from the ATG_XSP2_multi-species_TRANS assay. It is designed to make measurements of mRNA induction, a form of inducible reporter, as detected with fluorescence intensity signals by Reverse transcription polymerase chain reaction (RT-PCR) and Capillary electrophoresis technology.This assay endpoint, ATG_GAL4_XSP2, was analyzed in the positive analysis fitting direction relative to DMSO as the negative control and baseline of activity. Using a type of inducible reporter, measures of mRNA for gain-of-signal activity can be used to understand the background control at the transcription factor-level as they relate to the gene. Furthermore, this assay endpoint can be referred to as a secondary readout, because this assay has produced multiple assay endpoints where this one serves a background control function. To generalize the intended target to other relatable targets, this assay endpoint is annotated to the background measurement intended target family, where the subfamily is baseline control.
# Human liver HepG2 cells are transiently transfected with multiple reporter transcription units (MRTUs) in 6-well plates using FuGene 6 reagent (Roche; 3 ml FuGene/1 mg DNA). The MRTU constructs are regulated by a cis-regulating element (promoter). […] A major difference between the CIS and TRANS system is that in CIS activities of endogenous TFs are measured, whereas the TRANS assay evaluates changes in activities of exogenous, chimeric NR-Gal4 proteins. […] At the end of 24 hour incubation, total RNA was isolated using TriZol reagent (Invitrogen). The isolated RNA is then reverse-transcribed using oligo(dT) primer and Mo-MLV reverse transcriptase (Invitrogen) with DNAse I (Ambion) treatment for 30 min. The one-tenth of the produced cDNA was amplified by PCR using Taq DNA polymerase (Invitrogen) and two reporter sequence-specific primers. The PCR products were fluorescently labeled by primer extension with 6-arboxyfluorescein (6-FAM) 5'-labeled reporter sequence-specific primer (2 min at 95 C, 20 s at 68 C and 10 min at 72 C) and these products were digested with 5U of HpaI (New England Biolabs) for 2h at 37 C. The fragments were purified using Qiaquick PCR columns (Qiagen), analyzed on an ABI 3130xL genetic analyzer (Applied Biosystems) with peak positions identified by using a set of X-rhodamine (ROX)-labeled MapMarker1000 molecular weight standards (BioVentures). The raw capillary electrophoresis data was processed using Attagraph software (Attagene).
# Sequence of GAL4 Transcription Factor (Internal Marker), GAL4 (gene 855828) (P04386 whole entry, looked up, the tested form may be a part): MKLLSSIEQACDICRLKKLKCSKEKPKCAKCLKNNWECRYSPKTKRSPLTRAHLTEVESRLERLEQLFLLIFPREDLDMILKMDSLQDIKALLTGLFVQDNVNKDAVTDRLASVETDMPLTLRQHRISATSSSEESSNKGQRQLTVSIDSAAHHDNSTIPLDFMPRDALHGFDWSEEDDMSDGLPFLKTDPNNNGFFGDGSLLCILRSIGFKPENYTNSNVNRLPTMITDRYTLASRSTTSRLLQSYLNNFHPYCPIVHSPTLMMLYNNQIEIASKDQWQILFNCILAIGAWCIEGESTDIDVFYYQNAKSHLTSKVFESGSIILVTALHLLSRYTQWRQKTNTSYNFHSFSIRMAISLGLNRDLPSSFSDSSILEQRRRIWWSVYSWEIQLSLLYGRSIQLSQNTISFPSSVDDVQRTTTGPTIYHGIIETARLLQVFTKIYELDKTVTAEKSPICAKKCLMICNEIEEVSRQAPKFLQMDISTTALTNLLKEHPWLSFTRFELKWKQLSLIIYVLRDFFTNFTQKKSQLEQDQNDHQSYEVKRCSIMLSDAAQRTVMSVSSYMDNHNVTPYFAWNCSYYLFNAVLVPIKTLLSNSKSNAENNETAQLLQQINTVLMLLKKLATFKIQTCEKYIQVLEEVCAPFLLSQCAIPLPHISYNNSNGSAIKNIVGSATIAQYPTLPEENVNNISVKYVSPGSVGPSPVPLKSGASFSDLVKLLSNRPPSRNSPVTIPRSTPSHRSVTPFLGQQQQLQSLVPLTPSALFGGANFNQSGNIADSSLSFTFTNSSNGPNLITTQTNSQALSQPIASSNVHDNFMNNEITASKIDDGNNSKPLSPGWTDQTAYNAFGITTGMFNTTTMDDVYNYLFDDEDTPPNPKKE
row,Compound,outcome
1,CON(C)C(=O)Nc1ccc(Cl)c(Cl)c1,inactive
2,CC(C)Oc1cc(-n2nc(C(C)(C)C)oc2=O)c(Cl)cc1Cl,inactive
3,COc1ccc(C(c2ccc(OC)cc2)C(Cl)(Cl)Cl)cc1,inactive
4,CC(C)(C)c1ccc(CSc2cnn(C(C)(C)C)c(=O)c2Cl)cc1,inactive
5,C#CCOS(=O)OC1CCCCC1Oc1ccc(C(C)(C)C)cc1 (stereo not given),inactive
6,COC(=O)N(OC)c1ccccc1COc1ccn(-c2ccc(Cl)cc2)n1,inactive
7,OC(c1ccc(Cl)cc1)(c1cncnc1)c1ccccc1Cl (stereo not given),inactive
8,CCCCOC(=O)c1ccccc1C(=O)OCCCC,inactive
9,CCCC1COC(Cn2cncn2)(c2ccc(Cl)cc2Cl)O1 (stereo not given),inactive
10,CCOP(=S)(OCC)SCn1c(=O)oc2cc(Cl)ccc21,inactive
